Screening data (PubChem BioAssay)
Only a selection was taken, and hits are over-represented in it overall.
ST2 inh: inhibitors of human ST2 (IL1RL1) binding to IL-33, primary screen, biochemical, AlphaLISA | Interleukin-1 receptor-like 1 (Homo sapiens), Q01638 | AlphaLISA ST2-Fc/biotin-IL-33 interaction, 1 h | inhibition, % for hits at 17 µM | 78,000 compounds, 2.3% hits | AID 1259354, 2018; in the data active = inhibition above about 30%
Target sequence (Q01638 whole entry, looked up): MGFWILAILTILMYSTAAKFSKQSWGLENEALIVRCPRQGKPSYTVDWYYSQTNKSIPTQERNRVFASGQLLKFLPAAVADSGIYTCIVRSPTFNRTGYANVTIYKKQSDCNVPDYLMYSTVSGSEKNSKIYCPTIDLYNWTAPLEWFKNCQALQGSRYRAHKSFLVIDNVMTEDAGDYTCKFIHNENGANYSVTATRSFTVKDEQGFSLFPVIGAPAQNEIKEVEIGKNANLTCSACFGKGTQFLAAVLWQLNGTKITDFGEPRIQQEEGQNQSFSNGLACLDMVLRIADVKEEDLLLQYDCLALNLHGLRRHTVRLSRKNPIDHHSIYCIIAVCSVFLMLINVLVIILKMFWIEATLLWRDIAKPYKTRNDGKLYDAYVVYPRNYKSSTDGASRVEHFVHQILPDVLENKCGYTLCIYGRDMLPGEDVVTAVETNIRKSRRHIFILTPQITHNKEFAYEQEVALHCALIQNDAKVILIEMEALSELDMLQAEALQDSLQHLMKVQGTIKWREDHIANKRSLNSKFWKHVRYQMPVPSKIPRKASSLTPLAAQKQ
A number is an active result; – = inactive; ! = not confirmed by another sample.

SMILES	ST2 inh
Oc1oc(-c2ccccc2F)nc1C=Nc1cc(Cl)c(Cl)cc1Cl	–
O=C(Nc1ccc(F)cc1F)c1ccc(-c2ccc(Cl)cc2)o1	–
CCNC(=O)O[C@@H]1CO[C@H]2[C@@H]1OC[C@@H]2NC(=S)Nc1cccc(C(=O)OC)c1	34%
Cc1ccc(NC(=O)COc2c(C)ccc(C)c2C)c([N+](=O)[O-])c1	33.0%
O=C(c1ccco1)N1CCN(S(=O)(=O)NCc2ccccc2)CC1	–
O=C1c2ccccc2C(=O)N1CC(O)COc1ccccc1 (configuration not stated)	–
COc1ccc(-c2ncc(CN3CCCC(Nc4ccc(F)cc4)C3)cn2)cc1 (configuration not stated)	–
CS(=O)(=O)N1CCN(c2ccc(F)cc2)CC1	–
CCOc1ccc(N2C(=O)/C(=C\c3ccccc3OC)N=C2c2ccc(OC)c(OC)c2)cc1	39.0%
O=[N+]([O-])c1cccnc1N1CCOCC1	–
Cn1c(=O)[nH]c(=O)c2c1nc(N1CCCC1)n2CCSc1nc2ccccc2s1	–
Cc1ccccc1OCc1nc(C#N)c(N2CCCC2)o1	71%
N#Cc1c(C(F)(F)F)cc(-c2cccs2)nc1SCC(=O)Nc1ccc([N+](=O)[O-])cc1	38%
Cc1csc2ncc(C(=O)Nc3ccc(F)cc3)c(=O)n12	–
Cc1ccc(-c2nccn2CCCOc2cccnc2)o1	–
COc1ccc(Cl)cc1Nc1ncnc2c1cnn2-c1cccc(C)c1	–
Cc1onc(-c2ccccc2)c1C(=O)Nc1cccc(NC(=O)c2c(-c3ccccc3)noc2C)n1	–
Cn1c(=O)c2c(nc(N3CCCCC3)n2Cc2c(Cl)cccc2Cl)n(C)c1=O	31%
Cc1nnc(SCC(=O)NC(C)COc2c(C)cccc2C)s1 (configuration not stated)	–
Cc1cc(C(O)C(O)CO)co1 (configuration not stated)	–
COc1ccc(OC)c(Nc2cc(C)nc3c(C)c(C)ccc23)c1	37.0%
CCc1ccc(C2CC(=O)N3CN(c4ccc(F)cc4)CSC3=C2C#N)cc1 (configuration not stated)	–
Cc1ccc(OCC(=O)Nc2ccc(C)cc2[N+](=O)[O-])c(C)c1	–
O=C(c1ccc(O)cc1)c1c(O)cc(O)c([C@@H]2O[C@H](CO)[C@@H](O)[C@H](O)[C@H]2O)c1O	–
COc1ccc(NC(=O)C(C)(C)Oc2ccc(Cl)cc2)cc1OC	–
SMILES	ST2 inh
COc1ccc(/C=C2\C=C(c3ccc(Cl)cc3)OC2=O)c(C)c1	–
O=S(=O)(N=C(c1ccccc1F)N1CCOCC1)c1ccccc1	–
Cc1ccccc1NCC(=O)c1ccc([N+](=O)[O-])cc1	48%
COc1ccc(CCn2cnc3sc4c(c3c2=N)CCCC4)cc1OC	–
O=C(CN1CCN(Cc2ccc(F)cc2Cl)C1=O)NC1CCCCCCC1	–
O=C(NCC1CCCN(Cc2ccccc2O)C1)C1(c2ccc(Cl)cc2)CC1 (configuration not stated)	–
CC(C)Cn1cnc2c(N)nc3ccccc3c21	41%
COc1ccc(C(=O)Nc2nc3ccc(S(C)(=O)=O)cc3s2)c(OC)c1	–
CCCCN(CCCC)S(=O)(=O)c1ccc(C(=O)Nc2nnc(-c3ccc(F)cc3)o2)cc1	–
CCCn1ncc(C(=O)N(C)C(C)c2nccs2)c1C (configuration not stated)	–
O=C(c1ccccc1Cl)N1CCN(c2ccccc2)CC1	–
Cc1cc(C(=O)Nc2ccc(F)cc2F)no1	–
NC(=O)[C@H](Cc1ccc(O)cc1)NC(=O)C1=C[C@@H](NC(=O)c2cnccn2)[C@@H](O)[C@H](O)C1	44.0%
CC(=O)c1ccc(NC(=O)O[C@@H]2CO[C@H]3[C@@H]2OC[C@@H]3NC(=S)Nc2ccccc2)cc1	41%
Cc1ccc(C)c(N(C)C(=O)CCC(=O)Nc2ccc3nc(N4CCOCC4)cc(C)c3c2)c1	–
O=C(O)[C@H]1C[C@H](C(=O)NC2CC2)CN(Cc2cccc(C(F)(F)F)c2)C1	–
CC(C)=C1C2C=CC1[C@@H]1C(=O)N(c3cccc(Cl)c3)C(=O)[C@H]21	–
COc1ccc(-n2nc3cc(C)c(NC(=O)c4ccc(Cl)c([N+](=O)[O-])c4)cc3n2)cc1	–
COc1ccc(/C=C2\C=C(c3ccc(Br)cc3)OC2=O)cc1[N+](=O)[O-]	–
COc1cccc(CN2CCC(N3CCCCC3)CC2)c1	–
O=[N+]([O-])c1cc(C=Nc2cccc(I)n2)ccc1Br	–
NC(=O)c1ccc(N2CCN(Cc3cccc(-n4cccn4)c3)CC2)nc1	–
Cc1ccc(-n2nc3ccc(NC(=O)c4ccc5c(c4)OCCO5)cc3n2)cc1Cl	34%
Oc1ccccc1-c1nc2ccccc2[nH]1	–
CCOc1cc(C(=O)Nc2cc(Cl)c(OC)cc2OC)cc(OCC)c1OCC	–
SMILES	ST2 inh
Cc1cc(Nc2ccc(O)cc2)n2c(nc3ccccc32)c1C#N	33%
Cc1ccc(NC(=O)c2ccc([N+](=O)[O-])cc2)cc1F	–
Cc1ccc(C(=O)Nc2nc3ccc4nc(C)sc4c3s2)cc1	–
COc1ccccc1CC(=O)N1CCC(C(N)=O)CC1	–
Cn1c(=O)c2c(nc(Cl)n2CC(O)COc2cccc3ccccc23)n(C)c1=O (configuration not stated)	–
O=C(c1ccc(N2CCC(NCC3(N4CCOCC4)CCCC3)CC2)cc1)N1CCCC(O)C1 (configuration not stated)	31%
CCCN(C(=O)c1cc2cc3ccc(OC)cc3nc2o1)c1ccc(F)cc1	–
O=[N+]([O-])c1ccc(S(=O)(=O)N2CCN(c3ccccc3)CC2)cc1	–
COc1ccc(OC)c(CNC(=O)c2cc(-c3cccs3)nc3ccccc23)c1	–
COc1ccccc1C1C2=C(CCCC2=O)Nc2nc(SCc3ccccc3)[nH]c(=O)c21 (configuration not stated)	–
CCCCOc1ccc(C(=O)Nc2ccc(OCC)cc2[N+](=O)[O-])cc1	–
COc1ccc(S(=O)(=O)N=C2C=C(C(C)C)C(=O)C=C2C)cc1	–
Cc1ccccc1NC(=O)C(NS(=O)(=O)c1cccs1)C(C)C (configuration not stated)	–
O=C(NCc1ccc(F)cc1)c1ccccc1Br	–
Cc1csc2ncc(C(=O)Nc3ccccc3)c(=O)n12	–
COc1cc(OC)cc(C(=O)NCCc2nc3ccccc3[nH]2)c1	–
CCOc1ccc(Nc2c(OCC)c(=O)c2=O)cc1	–
Cc1cccc(-c2noc(CCC(=O)N3CCCC(N(C)C)CC3)n2)c1 (configuration not stated)	–
CC1C(=O)C(C)C(c2ccc(F)cc2)NC1c1ccc(F)cc1 (configuration not stated)	–
Cc1ccc2[nH]c(=O)nc(-c3ccccc3)c2c1	–
CC1CC(C)CN(CCCNC(=O)c2cc3cc4ccc(Cl)cc4nc3o2)C1 (configuration not stated)	–
COc1cc(/C=C2/OC(=O)c3c2cc(C)[nH]c3=O)ccc1O	–
COc1ccc(C2=N/C(=C\c3ccc(Cl)c(Cl)c3)C(=O)O2)cc1[N+](=O)[O-]	–
